RE007 growth inh: qHTS Assay for Inhibitors of the HIV-1 protein Vpr. 0.21% of 360,000 active. AID 651644, 2012. S. pombe RE007 Vpr strain, BacTiter-Glo ATP luminescence, 24 h. Potency, µM (highest dose often 92.2 µM), inactives show at the highest dose activity change, negative = less growth, most hits filed as inhibitors; active = well fitted falling curve with a large enough effect; inconclusive = small, poorly fitted or top-dose-only effect; inactive = no such curve, though single readings can be large or run the other way; also: % is scaled to controls: 0 for no effect and ±100 for the full control effect; nearly all actives have a fitted effect of over 50% in size
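Fission yeast strain RE007, carrying one chromosomally integrated HIV-1 vpr copy, was seeded at OD 0.01 in PMG+AL medium with 23 nL pinned compound. After 24 h at 30 °C and 99% humidity, viability was read by BacTiter-Glo luminescence.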
LmPK inhibitor: qHTS Assay for Inhibitors of Leishmania Mexicana Pyruvate Kinase (LmPK); 0.37% of 290,000 active; Potency, µM (titrated, usually from 57.5 µM), for inactives: at the highest dose activity change, negative = inhibition, actives largely listed as inhibitors; AID 1721, 2009; purified LmPK, Kinase-Glo ATP luminescence, 1 h; also: % is scaled to controls: 0 for no effect and ±100 for the full control effect
Target sequence (Q27686 whole entry, looked up): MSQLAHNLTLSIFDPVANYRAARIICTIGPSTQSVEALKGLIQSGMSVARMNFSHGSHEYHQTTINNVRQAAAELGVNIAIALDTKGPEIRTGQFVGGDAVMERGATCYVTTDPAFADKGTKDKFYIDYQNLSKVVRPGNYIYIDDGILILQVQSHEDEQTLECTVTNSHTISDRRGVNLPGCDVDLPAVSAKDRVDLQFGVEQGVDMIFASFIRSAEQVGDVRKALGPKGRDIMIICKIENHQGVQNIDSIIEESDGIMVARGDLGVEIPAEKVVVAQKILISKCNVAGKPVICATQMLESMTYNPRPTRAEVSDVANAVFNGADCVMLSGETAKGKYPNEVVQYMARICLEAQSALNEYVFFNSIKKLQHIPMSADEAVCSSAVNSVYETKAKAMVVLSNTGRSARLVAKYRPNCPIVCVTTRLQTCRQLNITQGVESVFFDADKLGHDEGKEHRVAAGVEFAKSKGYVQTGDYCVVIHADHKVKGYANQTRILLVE
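qHTS format; LmPK 0.1 nM; substrates PEP 0.5 mM and ADP 0.1 mM. One-hour room-temperature incubation, then coupled luciferase luminescence; 0.5 nM enzyme wells mark activation.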
SARS PLP yeast: qHTS of Yeast-based Assay for SARS-CoV PLP. Potency, µM (highest dose often 32.9 µM), inactives show at the top dose activity, positive = growth rescue, most hits filed as activators. AID 485353, 2010. 0.19% of 330,000 active. S. cerevisiae expressing SARS-CoV PLpro, growth rescue; calls by dose curve; also: 0% is about no effect; nearly all actives have a fitted effect of over 55% in size
Tb PYK inh: qHTS of Trypanosoma Brucei Inhibitors | pyruvate kinase (Trypanosoma brucei), Q57TT1 | TbPYK enzyme, Kinase-Glo Plus ATP luminescence, 45 min | AID 624173, 2012 | 0.12% of 410,000 active | Potency, µM (top dose mostly 76.8 µM), for inactives: at the top dose activity, negative = inhibition, usual class: inhibitors; also: % is scaled to controls: 0 for no effect and ±100 for the full control effect; nearly all actives have a fitted effect of over 50% in size
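ADP (130 uM final) triggers the TbPYK reaction after compound addition; incubation is 45 min at room temperature. Kinase-Glo Plus is then added and luminescence imaged. Normalized data are fitted to concentration-effect curves.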
Sm TGR inh: qHTS Assay for the Inhibitors of Schistosoma Mansoni Peroxiredoxins | Schistosoma mansoni thioredoxin glutathione reductase (TGR), Q962Y6 | purified TGR, DTNB reduction, TNB absorbance 405 nm | Potency, µM (top dose mostly 114 µM), inactives show top-dose activity change, negative = inhibition, usual class: inhibitors | 3% of 360,000 active; also: % is scaled to controls: 0 for no effect and ±100 for the full control effect; nearly all actives have a fitted effect of over 60% in size
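First, TGR (20 nM dispensed) and NADPH were mixed with compound. Second, a 15 min room-temperature incubation followed. Third, further NADPH and then DTNB were added to start the reaction. Finally, TNB absorbance was monitored kinetically.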
NS1 function inh: qHTS Assay for Inhibitors of Influenza NS1 Protein Function; Potency, µM (series often up to 46.1 µM), for the others: at the highest dose activity, positive = more growth; 0.4% of 270,000 active; AID 2326, 2010; calls by dose curve; also: actives are rising curves; nearly all actives have a fitted effect of over 50% in size
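S. cerevisiae expressing influenza A NS1, grown in glucose, washed, then diluted 1:100 into pH 6.0 -URA galactose medium with 23 nl compound. Growth recovery read as OD600; NS1-free strain serves as control.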
Active calls of the source: *; u = inconclusive; x = no result given; [ ] = dose if it differs, or a comment. An excerpt weighted towards active compounds, which were near 3.3% of everything screened. Unless noted, calls follow the shape of the dose curve; as a rule, active = well fitted curve in the direction sought with a large enough effect; inconclusive = small, poorly fitted or top-dose-only effect, or another doubt; inactive = no such curve, though single readings can be large; an effect the other way counts as inactive or inconclusive. Potency is read from the fitted curve at half-maximal effect.

SMILES	RE007 growth inh	LmPK inhibitor	SARS PLP yeast	Tb PYK inh	Sm TGR inh	NS1 function inh
COc1ccccc1CCNC(=O)CSc1ccc(-c2ccco2)nn1	2%	-11%	1%	-19%	3.5µM*	x
COc1ccccc1C=CC(=O)C=Cc1ccccc1OC	-18%	x	x	0%	x	x
Cc1ccsc1C(=O)Nc1ccc2c(c1)OCCO2	-24%	16µM*	-19%	u	-1%	5%
CN(CC(=O)Nc1ccc(F)cc1F)S(=O)(=O)c1cccc2nsnc12	x	x	x	-6%	5%	x
CN(C)c1ccc(C=C2C(=O)NC(=O)NC2=O)cc1	6%	x	x	-26%	x	x
Cc1c(NC2(C#N)CCCC2)c(=O)n(-c2ccccc2)n1C	-4%	-6%	0%	5%	40µM*	x
CC(C)C(=O)NC(Oc1ccccc1Cl)C(Cl)(Cl)Cl (stereo not drawn)	6%	10%	1%	-2%	25µM*	x
CCN1CCN(c2ccc([N+](=O)[O-])cc2C=C2C(=O)NC(=O)NC2=O)CC1	1%	-6%	18%	22µM*	13µM*	5%
NC1=N[C@H](c2ccc(Cl)cc2)N(c2ccc(S(N)(=O)=O)cc2)C(N)=N1	x	x	x	x	x	-5%
Cc1cccc(CCNC(=O)C2CCC(CNS(=O)(=O)c3c(C)cc(C)cc3C)CC2)c1 (stereo not drawn)	x	x	x	-5%	21%	x
CCc1ccc(NC(=O)c2noc3c2CCC3)cc1	u	14µM*	-7%	-1%	-34%	-6%
CS(=O)(=O)n1nc(OC(=O)c2cccs2)cc1N	-1%	0%	3%	-13%	40µM*	8%
Cc1ccc(N2C(N)=C(C#N)C(c3ccsc3)C3=C2CC(C)(C)CC3=O)cc1 (stereo not drawn)	8%	1%	3%	-9%	-14%	17%
CNC(=O)NC(=O)COC(=O)c1cccc(S(=O)(=O)N2CC3(C)CC2CC(C)(C)C3)c1 (stereo not drawn)	10%	x	-8%	2%	-3%	x
Cc1ccc(NC2=C(N3CCCCC3)C(=O)c3ccccc3C2=O)cc1	-4%	-9%	3%	0%	13µM*	-13%
CCSc1ncc(Cl)c(C(=O)Nc2ccc(S(=O)(=O)N(C)c3ccccc3)cc2)n1	x	x	x	1%	13%	x
CCOC(=O)C1CCCN(S(=O)(=O)c2cnc(Cl)c(Br)c2)C1 (stereo not drawn)	4%	-1%	3%	0%	32µM*	9%
COc1ccc(Cc2c3cc(OC)c(OC)cc3cc[n+]2C)cc1OC	-9%	6%	-1%	u	13µM*	2%
COc1ccc(C(c2c(O)cc(C)n(Cc3ccco3)c2=O)N2CCN(c3ccccc3)CC2)cc1 (stereo not drawn)	x	x	x	-10%	3.2µM*	x
O=C1C(NS(=O)(=O)c2ccc(Br)cc2)=C(N2CCCCC2)C(=O)c2ccccc21	-26%	-6%	0%	-8%	-18%	-19%
Cc1ccc(S(=O)(=O)NC(=O)Nc2ccc(N(C)C)cc2)cc1	-24%	-26%	-10%	-29%	50µM*	-12%
Cn1c(=O)c2[nH]c(NN=Cc3ccccc3)nc2n(C)c1=O	3%	x	x	1%	x	x
CCN(CC)Cc1c(NC(=O)c2ccccc2)sc(C)c1C	-3%	-7%	1%	-2%	8.9µM*	x
COc1ccc(S(=O)(=O)/N=C2/NC(=O)/C(=C\c3ccco3)S2)cc1	-12%	8%	-28%	-13%	45µM*	-3%
COc1ccc(NC(=O)Nc2sc3nc4n(c(=O)c3c2C)CCC(C)CC4)cc1OC (stereo not drawn)	x	x	x	-3%	u	x
SMILES	RE007 growth inh	LmPK inhibitor	SARS PLP yeast	Tb PYK inh	Sm TGR inh	NS1 function inh
S=c1[nH]nc(-c2ccccc2)n1CC1CCCO1 (stereo not drawn)	10%	-11%	x	u	1%	7%
CCc1nc2sc3ccccc3c(=O)c2c(=O)n1Cc1ccco1	-8%	2%	7%	u	35µM*	-15%
Cc1cc(C(C)(C)C)cc(CNC2CCCCC2)c1O	x	x	x	x	x	-6%
Cc1ccc(C)c(N2CCN(S(=O)(=O)c3ccc4oc(=O)c5ncn(C)c5c4c3)CC2)c1	x	x	x	-1%	-4%	x
Cc1ccc(C)c2[nH]c(=O)c(CN(CC3CCCO3)C(=S)NCc3ccco3)cc12 (stereo not drawn)	-8%	4%	-1%	-16%	28µM*	26%
CC(C)CCOc1ccc(C(=O)CCNC(C)C(=O)O)cc1 (stereo not drawn)	x	6%	-3%	x	1µM*	-14%
COC(=O)Cn1c(-c2ccc(OC)cc2)c(-c2ccc(OC)cc2)nnc1=O	0%	34%	-2%	2%	79µM*	-14%
COc1ccccc1NC(=O)CCNS(=O)(=O)c1ccc2c(c1)CCCC(=O)N2	x	x	x	-3%	3%	x
CCOc1ccc(CCNC(=O)CCc2cn(Cc3ccc(C)cc3)c3ccccc23)cc1	x	x	x	-2%	1%	x
COc1cc(C)ccc1OCCSc1nc2ccc(NC(=O)c3cccs3)cc2s1	x	x	x	-3%	4%	x
Cc1[nH]c2ccccc2c1Cc1nnc(SCC(=O)NCc2ccco2)o1	10%	2%	9%	-9%	16µM*	-9%
Cc1ccc(/C=C2\C(=O)NC(=O)N(Cc3ccccc3Cl)C2=O)o1	16%	-3%	13%	-24%	u	-6%
O=C(Nc1nc(-c2ccc(Cl)s2)cs1)c1ccco1	u	0%	-3%	2%	40µM*	x
Cc1ccc2[nH]c3c(c2c1)CN(C(=O)CN1CCCc2ccccc21)CC3	-3%	-3%	1%	3%	32µM*	3%
Cc1ccc(-c2cc(C(=O)NN3CCOCC3)c3cc(Br)ccc3n2)o1	-7%	0%	0%	-15%	10µM*	3%
CCCc1nc2sc3ccccc3c(=O)c2c(=O)n1Cc1ccccc1	7%	x	x	0%	x	x
CC(=O)N1CCN(c2ccc([N+](=O)[O-])cc2C=C2C(=O)NC(=O)NC2=O)CC1	27%	3%	-2%	-18%	u	1%
O=C(CCl)N1N=C(c2cccs2)CC1c1ccco1 (stereo not drawn)	26%	5%	-1%	-1%	2.5µM*	-2%
Cc1cc(O)c(-c2ccnc3cc(-c4ccccc4)nn23)cc1Cl	x	x	x	0%	-8%	x
C/C=C\C=C/C(=O)Nc1cccc(C2=NOC3(C2)C[C@@H](C(N)=O)N(C(=O)/C=C/CC)C3)c1 (stereo partly drawn)	-2%	3%	1%	4%	1.8µM*	-2%
CC1(C)[C@@H](CC(=O)O)CCC[C@@H]1CC(=O)O	x	x	x	x	x	-2%
Cc1cc(C)cc(NC(=O)C(Cc2ccccc2)NS(=O)(=O)c2ccc3c(c2)CCC(=O)N3)c1 (stereo not drawn)	x	x	x	-5%	-4%	x

High-throughput results from PubChem.
